# Test system: RARb homodimer (NR concentration 270 nM)
# Assay: PBM binding z-score (relative to random genomic background probes); higher = stronger binding; sequences stand for … in GC…GCGATTGACAGCGTAGAATGAAGG
# In short: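 Binding z-scores were set against random background probes. The data came from custom Agilent 4×180K protein-binding microarrays carrying double-stranded probes with 34-nt variable regions, incubated 1 h with ligand-free nuclear receptor dimers. Partner-specific antibodies detected binding, and scanned fluorescence was regression-normalized.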
row,Sequence,PBM binding z-score
1,GCAGACACGTGAAACGCAGGTAACTCAGGGTGGC,-0.78
2,TCATATAGGTAAATGCTAGGTGATAGTCCGATCT,-0.0324
3,AGAACAAGGGCACGCTGAGTTGATAGCAGAGTAG,1.11
4,CCTTACGGGTCACTTCAGGTTATAGCATCGGAGT,2.86
5,ATCGAAAGGTCGAAGGTGAATATACCCACCCGAA,2.61
6,CCTATTAGTTGACCATAAGGGCAGCCGAAGCTCG,1.55
7,GCTAGCAGGCCTTTTGGGTCACTCAATGACGGGC,1.39
8,CATAGCAGGCCAATCTGGGTCACTCAAGGCTTGA,1.85
9,CCAGACAGGTGAAAGGTGACTCAGTCTGGTACGC,1.63
10,TATCGGAGGACACGAAGGTCAGAGCTTTCCAGAG,3.47
11,AGAATGAGGTTATTAAGATCAGTGAATTGCGGTC,0.636
12,TCTCGGAGGACACGAGAGGTCAGAGCTCGACATC,4.3
13,ATTCAAAGTTCAGGACGAGGTAACGTAAAGCACG,3.31
14,CCAGACAGGTGAGAGGGTAACTCAGCCTCGATTA,1.02
15,TCGAGTAGGTTAGTCGGCGCATTCAGCCAACATA,-0.408
16,CAAATTAGGTCAAGAGGTCAAAGTCCGCTTCCCG,5.68
17,GCTAGCAGGCCATATGGGTCACTCAATGACGGGC,1.78
18,TCCTGTAGATCAGCAGGTTAAGAAAGCTGGCCAA,-0.00726
19,ATCGAAAGGTCGAGGTGAATATAGAGAAAGGGAA,2.88
20,ACAGACAGGTGATTAAGGTAACTCAGGCTATCAT,0.49

row,Sequence,PBM binding z-score
1,AGTCGAAGTTCACTAGGTAACGTAAGATTCAGCT,1.74
2,CGAACTAGGTCAAGGACAGTCAATCTCCGCACGC,3.32
3,TCGAGGAGGTTACCAATGGGGCATTCAGCTTTCT,1.69
4,TCATATAGGTAAATGCTATGTGAAAGTCCGATCT,-0.22
5,ACTAGCAGGCCAAGGTTGGGTCACTCAAACAAAG,2.3
6,GCTGCTAGGTCAGGTAGGTCAGCTAACGGGTACG,4.09
7,TCTTGTAGATCACGCAGGTTAAGAAAGCCTGAGT,0.254
8,CCGACTGGGGCAAGGTTAGCATAACGCACAGCCA,0.752
9,TAGCCTAGGTCATTGGTCCAGTATAGTACGCATC,2.86
10,CAAACTAGGTCAAAGGTCAAAGTGGAGCCAACCA,4.96
11,CGAACCAGGGCATGAGTTGATAGCAAATGCCGAT,0.207
12,CGAACTAGGTCATTGTCAGGACAGTGAATAGTAA,2.62
13,ATACCAAGGTGATCGTGACGTCGTTGATACTAAC,0.537
14,TCTTGTAGATCAAGCAGGTTAACAAAGCCTGAGT,0.14
15,CCTACTGGGCCACGAAAGGTCAATGATTCAGTGA,4.81
16,ATCTCTAGGTAAAGATAGTTCGGTGAATGCAAAT,-0.015
17,TCTATTAGTTGAAGGACAACCGACGAGTCCGTTT,0.756
18,TCTAGTAGATCAAGCAGGTTAAGAAAGCCTGAGT,-0.158
19,ATACCATGGTGATCGTGAGGTCGTTGATACTAAC,1.18
20,CCTACTGGGCGATCAGGTCATTGATATCAACGTT,2.23

# From the supplement of paper PMC6555819
